The sample as a whole holds a higher share of hits than the screen did.
NOMO-1 viab: STK33 inhibitor candidate reducing NOMO-1 cell viability; AID 2330; 37,000 tested, 7.5% active; NOMO-1 AML viability, CellTiter-Glo luminescence, 72 h; inhibition, % (concentration not given with the values); in the data active = inhibition above about 80%; inconclusive = no clear call, values can overlap the other calls
STK33 inh: human STK33 kinase inhibition; inhibition, % at 12.5 µM; 27,000 tested, 0.44% active; ADP-Glo luminescence, MBP substrate; Q9BYT3; in the data active = inhibition above about 20%; inconclusive = no clear call, values can overlap the other calls
Target sequence (Q9BYT3 whole entry, looked up): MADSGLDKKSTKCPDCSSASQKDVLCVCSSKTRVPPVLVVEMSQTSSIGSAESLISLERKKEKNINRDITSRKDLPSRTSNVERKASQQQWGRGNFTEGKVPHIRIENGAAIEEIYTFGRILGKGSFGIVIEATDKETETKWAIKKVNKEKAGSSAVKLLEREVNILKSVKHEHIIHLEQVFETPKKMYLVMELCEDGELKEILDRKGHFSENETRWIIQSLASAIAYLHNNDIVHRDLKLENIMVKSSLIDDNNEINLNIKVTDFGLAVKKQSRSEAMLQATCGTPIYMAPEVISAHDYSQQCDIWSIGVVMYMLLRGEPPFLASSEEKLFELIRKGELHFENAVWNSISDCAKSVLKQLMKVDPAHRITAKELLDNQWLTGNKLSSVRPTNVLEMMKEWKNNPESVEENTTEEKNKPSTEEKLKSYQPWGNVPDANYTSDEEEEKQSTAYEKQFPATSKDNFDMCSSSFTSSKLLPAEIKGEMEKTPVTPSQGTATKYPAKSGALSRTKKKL
PD-1 reversal: activators reversing PD-1 mediated T-cell inhibition; 29,000 tested, under 10 active; activation, % (concentration not given with the values); primary human CD4 T cells, PD-L1 beads, CellTiter-Glo 96 h; call rule not given here;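 note: 0% = median vehicle wells and 100% = positive control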
* hit, by the source's call; u = inconclusive; x = no result shown.

SMILES | NOMO-1 viab | STK33 inh | PD-1 reversal
C[C@H]1CN([C@@H](C)CO)C(=O)Cc2cc(NC(=O)Nc3ccc(F)cc3)ccc2O[C@@H]1CN(C)Cc1ccc(Cl)c(Cl)c1 | 96* | 5 | -1
Cc1cc(C(=O)O)ccc1NC(=O)CNC(=O)C1CCCCC1 | 1 | 0 | 3
C=CCn1c(-c2nonc2NC(=O)CC)nc2ccccc21 | -2 | x | -1
CCC(C)NC(=O)c1ccc(N(CC)CC)cc1 (centres undefined) | 28 | x | 1
COc1ccc(CN(C)C[C@@H]2Oc3c(NC(=O)Nc4ccc(C(F)(F)F)cc4)cccc3C(=O)N([C@H](C)CO)C[C@@H]2C)cc1 | 90* | x | -4
Cc1cc(C(=O)Nc2cccc3c2O[C@H](CN(C)Cc2ccc(Oc4ccccc4)cc2)[C@@H](C)CN([C@H](C)CO)C3=O)n(C)n1 | 111* | x | -5
Cc1cc(=O)[nH]c(SCC(=O)Nc2ccc(I)cc2)n1 | -7 | 1 | x
CCn1c(SCC(=O)Nc2ccc([N+](=O)[O-])cc2C)nnc1-c1ccc(Br)cc1 | -1 | 9 | 1
COc1ccc(-c2cc(=O)c3c(O)cc(O)cc3o2)cc1O | -18 | 46* | x
C[C@@H]1CN([C@@H](C)CO)C(=O)c2cccc(NC(=O)NC3CCCCC3)c2O[C@@H]1CN(C)Cc1ccc(C(=O)Nc2ccccc2N)cc1 | 129* | x | -3
CCN(CC)C(=O)C(c1ccccc1)c1ccccc1 | 25 | x | 0
Cc1ccc(S(=O)(=O)N(C)C[C@@H]2Oc3ccc(NC(=O)CCC(F)(F)F)cc3CC(=O)N([C@@H](C)CO)C[C@@H]2C)cc1 | 134* | 0 | 0
O=c1c(O[C@@H]2O[C@H](CO)[C@H](O)[C@H](O)[C@H]2O)c(-c2cc(O)c(O)c(O)c2)oc2cc(O)cc(O)c12 | x | 13 | x
CC(C)c1ccccc1NC(=O)CN(C)S(=O)(=O)c1ccc(Br)cc1 | -2 | 8 | x
C[C@H]1CN([C@@H](C)CO)C(=O)Cc2cc(NC(=O)Nc3ccc(C(F)(F)F)cc3)ccc2O[C@@H]1CN(C)S(=O)(=O)c1ccc(F)cc1 | 69 | x | x
C[C@H]1CN([C@@H](C)CO)C(=O)Cc2cc(NC(=O)CCC(F)(F)F)ccc2O[C@H]1CN(C)Cc1ccc(-c2ccccc2)cc1 | 31 | 0 | x
COc1ccc(NC(=O)Nc2cccc3c2O[C@@H](CN(C)Cc2ccc(Oc4ccccc4)cc2)[C@H](C)CN([C@@H](C)CO)C3=O)cc1 | 91* | x | -1
O=c1cc(N2CCOCC2)oc2c(-c3ccccc3)cccc12 | 125* | 3 | -16
COC(=O)c1ccccc1NC(=O)CSc1nnc(-c2cc3cccc(OC)c3o2)n1C | 28 | 3 | -1
Cc1ccccc1NC(=O)c1cccc(Cn2cc(C(F)(F)F)ccc2=O)c1 | 10 | -3 | 2
Cc1c(Cl)cccc1NC(=O)c1ccc(OCC(=O)Nc2ccc(F)cc2)cc1 | 13 | 0 | -1
C[C@H]1CN([C@@H](C)CO)C(=O)c2cc(NC(=O)Nc3ccc4c(c3)OCO4)ccc2O[C@@H]1CN(C)Cc1ccc(C(F)(F)F)cc1 | 11 | x | 2
CCN(CC(=O)Nc1ccc(OC)cc1)S(=O)(=O)c1ccc(Cl)cc1 | 3 | -3 | 3
CC1(C)[C@@H]2CC=C(CO[C@@H]3O[C@H](CO[C@@H]4O[C@@H](CO)[C@H](O)[C@H]4O)[C@@H](O)[C@H](O)[C@H]3O)[C@H]1C2 | -7 | 0 | 5
C[C@H]1CN([C@@H](C)CO)C(=O)Cc2cc(NC(=O)CCCCCC(=O)Nc3ccccc3N)ccc2O[C@@H]1CN(C)Cc1ccc(C(F)(F)F)cc1 | 106* | x | 1
SMILES | NOMO-1 viab | STK33 inh | PD-1 reversal
COC(=O)CCS(=O)(=O)c1cccc2c(S(=O)(=O)CCC(=O)OC)cccc12 | 124* | x | 0
C[C@H]1CN([C@@H](C)CO)C(=O)c2cc(NC(=O)Cc3cn(C)c4ccccc34)ccc2O[C@H]1CN(C)Cc1ccc(Oc2ccccc2)cc1 | 31 | 2 | -2
COc1ccc(NC(=O)Nc2cccc3c2O[C@H](CN(C)Cc2ccc(Oc4ccccc4)cc2)[C@H](C)CN([C@H](C)CO)C3=O)cc1 | 44 | x | -1
C[C@@H]1CN([C@H](C)CO)C(=O)c2cccc(NC(=O)Nc3ccccc3)c2O[C@@H]1CN(C)Cc1ccc(Cl)c(Cl)c1 | u | x | -4
Cc1oc2c(c1C(=O)NC1CCCC1)C(=O)c1ccccc1C2=O | 140* | x | -4
C=CCN(CC=C)C(=O)Cc1ccccc1OC | 31 | x | -2
C[C@H](CO)N1C[C@H](C)[C@H](CN(C)Cc2ccc(C(=O)Nc3ccccc3N)cc2)Oc2ccc(NC(=O)CCN3CCOCC3)cc2CC1=O | 138* | x | -4
Cc1ccc(S(=O)(=O)N[C@@H](Cc2ccccc2)C(=O)CCl)cc1 | 120* | 8 | x
CCC(C)C1NC(=O)C(CCC(=O)O)N(C)C(=O)C(C(C)C)N(C)C(=O)CNC(=O)C2CCCN2C(=O)C(Cc2ccccc2)NC(=O)C(C(C)CC)OC(=O)C(CCC(=O)O)N(C)C(=O)C(C(C)C)NC(=O)C2CCCCN2C1=O (centres undefined) | 110* | -9 | 2
Cc1ccc(S(=O)(=O)N(C)C[C@@H]2Oc3ccc(NC(=O)Nc4ccccc4)cc3CC(=O)N([C@@H](C)CO)C[C@@H]2C)cc1 | 124* | x | x
C[C@@H]1CCCCO[C@H](CN(C)Cc2ccc(C(F)(F)F)cc2)[C@@H](C)CN([C@H](C)CO)C(=O)c2cc(NC(=O)Nc3ccccc3)ccc2O1 | 74 | 1 | -4
COC(=O)[C@@H](NC(=O)c1cc(C)on1)C(C)C | 22 | x | 0
CCN(CC)C(=S)Sc1ncnc2sc3c(c12)CCCC3 | 125* | x | -3
O=C(CSc1nnnn1-c1ccccc1F)Nc1ccc(Br)cc1 | 9 | 0 | 0
C[C@@H]1CN([C@@H](C)CO)C(=O)c2cc(NC(=O)c3ccncc3)ccc2O[C@H]1CN(C)Cc1ccc(-c2ccccc2)cc1 | 29 | x | -1
C[C@@H]1CN([C@@H](C)CO)C(=O)Cc2cc(N(C)C)ccc2O[C@@H]1CN(C)Cc1ccc(Cl)c(Cl)c1 | 127* | 0 | -8
N#CCCN(CCC#N)C(=O)c1cc(-c2ccccc2)nc2ccccc12 | 17 | 0 | x
CC1CCc2c(sc3ncnc(NCCc4nc5ccccc5[nH]4)c23)C1 (centres undefined) | 97* | 3 | x
COc1ccc(OC)c(NC(=O)c2ccc(N(C)S(=O)(=O)c3ccc(OC)c(OC)c3)cc2)c1 | 4 | 5 | -1
C[C@H](CO)N1C[C@H](C)[C@H](CN(C)Cc2ccc(Cl)c(Cl)c2)Oc2c(NC(=O)Nc3ccccc3)cccc2C1=O | 68 | x | -4
Cc1cc2c(c(=O)n1Cc1ccccn1)C(c1ccccc1)C(C#N)=C(N)O2 (centres undefined) | 18 | x | 0
Cc1noc(C)c1S(=O)(=O)Nc1ccc2c(c1)CC(=O)N([C@H](C)CO)C[C@@H](C)[C@H](CN(C)Cc1ccc(-c3ccccc3)cc1)O2 | 44 | -5 | x
Cc1cc(Br)c2c(c1)C(O)(CC(=O)c1ccco1)C(=O)N2C (centres undefined) | 122* | 2 | -5
CCc1cccc(C(C)C)c1NC(=O)Nc1ccccc1 | 37 | x | 0
COC(=O)c1ccc(NC(=O)CN2C(=O)C3C4CC(c5ccccc5)C(C4)C3C2=O)cc1 (centres undefined) | 49 | -3 | x
Cc1noc(C)c1NC(=O)Nc1ccc2c(c1)CC(=O)N([C@H](C)CO)C[C@@H](C)[C@@H](CN(C)Cc1ccc(-c3ccccc3)cc1)O2 | 44 | 4 | -3
Cc1cc(OC(=O)C2COc3ccccc3O2)cc(C)c1Cl (centres undefined) | 19 | x | 1
